In PubChem BioAssay (Tox21):
Values without a mark were called inactive. Records with an inconclusive call do not appear. Entries that show only a call come without a potency. Active and inactive are the calls of the source. Unless noted, calls follow the shape of the dose curve; as a rule, active = well fitted curve in the direction sought with a large enough effect in the repeat runs; inconclusive = weak or mixed curves; inactive = no such curve, though single readings can be large; an effect the other way counts as inactive or inconclusive.

How the values were obtained:
[1] = qHTS assay to identify small molecule agonists of the androgen receptor (AR) signaling pathway in the presence of an antagonist - cell viability counter screen (AID 1259379);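 also: MDA-kb2 human breast cancer cells carrying an MMTV luciferase reporter; series mostly up to about 92 µM; nearly all actives have a fitted effect of over 25% in size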
Summary of the method: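 In MDA-kb2 cells (human breast carcinoma, MMTV-luciferase), compounds at 15 concentrations plus 3.0uM nilutamide; 16 hr, 37C, 0% CO2; CellTiter-Fluor fluorescence read for viability.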

[2] = qHTS assay to identify small molecule antagonists of the estrogen receptor beta (ER-beta) signaling pathway - cell viability counter screen (AID 1259382); also: series mostly up to about 92 µM; nearly all actives have a fitted effect of over 55% in size
Summary of the method: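 Tox21 10K library tested in qHTS format on ER-beta-bla HEK293T cells stimulated with 1nM E2; 16 hr treatment at 37C. Same-well CellTiter-Glo luminescence served as the cell viability measure.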

[3] = qHTS assay to identify small molecule agonists or antagonists of the thyroid stimulating hormone receptor (TSHR) signaling pathway - wild type cell line counter screen (AID 1259384; calls by dose curve)
Summary of the method: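 Wild-type Hek293 cells, 800/well, 18 h at 37C, then compound with Ro20-1724 for 30 min RT. cAMP by HTRF (cAMP-d2/anti-cAMP cryptate), 1 h RT, fluorescence read. 15 concentrations, triplicates.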

[4] = biological target: Thyrotropin receptor (Homo sapiens) (UniProt P16473); assay: qHTS assay to identify small molecule antagonists of the thyroid stimulating hormone receptor (TSHR) signaling pathway (AID 1259385; calls by dose curve; also: nearly all actives have a fitted effect of over 20% in size)
Summary of the method: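 TSHR-HEK293 cells (800/well) plated 18 h, then compounds with Ro20-1724 and TSH at 1.5 ng/mL final, 30 min at room temperature. cAMP quantified by HTRF (cAMP-d2/anti-cAMP-cryptate, 1 h); 15 concentrations in triplicate.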

[5] = qHTS assay to identify small molecule agonists of the estrogen receptor alpha (ER-alpha) signaling pathway in the presence of an antagonist - cell viability counter screen (AID 1259386);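 also: series mostly up to about 92 µM; cells exposed to compounds for 22 h at 37 °C before the viability read; nearly all actives have a fitted effect of over 30% in size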
Summary of the method: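 Fluorescent CellTiter-Fluor viability signal from VM7Luc4E2 cells, with the reagent added during the final hour of a 22hr compound exposure at 37C in the presence of 10.0nM ICI-182,780.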

[6] = biological target: Progesterone receptor (Homo sapiens) (UniProt P06401); assay: qHTS assay to identify small molecule agonists of the progesterone receptor (PR) signaling pathway (AID 1346784; calls by dose curve; also: nearly all actives have a fitted effect of over 30% in size; also: potency is read from the fitted curve at half-maximal effect)
Summary of the method: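 Fluorescence from LiveBLAzer B/G FRET substrate cleavage (2 hr, RT) reported PR activation in PR-UAS-bla HEK 293T cells treated 16 hr at 37C/5% CO2 with compounds; medium contained 2% charcoal-stripped FBS.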

[7] = biological target: Progesterone receptor (Homo sapiens) (UniProt P06401); assay: qHTS assay to identify small molecule antagonists of the progesterone receptor (PR) signaling pathway (AID 1346795; active = well fitted inhibition curve with a large enough effect in the signal ratio in the repeat runs, not every such curve was filed as active; the % refers to the signal ratio)
Summary of the method: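 Fluorescence intensity measured 2 hr after adding beta-lactamase FRET substrate to PR-UAS-bla HEK293T cells that had been co-treated 16 hr with compound and 1 nM R5020 (final concentration) in 2% charcoal-stripped FBS.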

[8] = qHTS assay to identify small molecule antagonists of the progesterone receptor (PR) signaling pathway - cell viability counter screen (AID 1346798); also: series mostly up to about 92 µM; nearly all actives have a fitted effect of over 50% in size
Summary of the method: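 CellTiter-Glo luminescence; PR-UAS-bla HEK293T, 3,000 cells/well; compound + R5020, 16 hr, 37C/5% CO2; 30 min RT before read.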

[9] = qHTS assay to identify small molecule agonists of the progesterone receptor (PR) signaling pathway - cell viability counter screen (AID 1346799; calls by dose curve; also: nearly all actives have a fitted effect of over 45% in size)
Summary of the method: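 In parallel with the beta-lactamase readout, cytotoxicity toward PR-UAS-bla HEK293T cells was measured by CellTiter-Glo luminescence following 16 hr compound incubation in 2% charcoal-stripped FBS medium.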

[10] = qHTS assay to identify small molecule antagonists of the TGF-beta/Smad signaling pathway - cell viability counter screen (AID 1346824); also: nearly all actives have a fitted effect of over 50% in size
Summary of the method: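 SBE-bla HEK 293T cells, incubated overnight, then compound plus 0.25 ng/mL TGF-beta1 (stock added) for 5 hr at 37 C. Viability was read in the same wells by CellTiter-Glo luminescence after 30 min at room temperature.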

[11] = qHTS assay to identify small molecule agonists of the TGF-beta/Smad signaling pathway - cell viability counter screen (AID 1346829); also: top concentration of the series differs between compounds; nearly all actives have a fitted effect of over 45% in size
Summary of the method: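 Compound-treated SBE-bla HEK 293T cells (5 hr, 37 C) were assessed for viability with CellTiter-Glo in parallel with the reporter read.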

[12] = qHTS assay to identify small molecule agonists of the TGF-beta/Smad signaling pathway (AID 1346859; active = well fitted activation curve with a large enough effect in the signal ratio in the repeat runs, not every such curve was filed as active; the % refers to the signal ratio; also: series mostly up to about 77 µM)
Summary of the method: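 After overnight seeding, SBE-bla HEK 293T cells are dosed with compounds in DMSO and kept 5 hr at 37 C, 5% CO2. LiveBLAzer-type FRET substrate is then applied for 2 hr at room temperature.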

[13] = biological target: Thyrotropin-releasing hormone receptor (Homo sapiens) (UniProt P34981); assay: qHTS assay to identify small molecule antagonists of the thyrotropin-releasing hormone receptor (TRHR) signaling pathway (AID 1346877; active = well fitted inhibition curve with a large enough effect in the repeat runs, not every such curve was filed as active; also: series mostly up to about 51 µM)
Summary of the method: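 In this cell-based calcium flux format, HEK293 cells expressing TRHR received test compound for 5 min before the agonist TRH (1 nM final). Dye loading lasted 2 h at 37 °C.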

[14] = biological target: Thyrotropin-releasing hormone receptor (Homo sapiens) (UniProt P34981); assay: qHTS assay to identify small molecule agonists of the thyrotropin-releasing hormone receptor (TRHR) signaling pathway (AID 1346891; calls by dose curve; also: series mostly up to about 58 µM)
Summary of the method: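 Compounds were tested as agonists at 15 concentrations, in triplicate, on TRHR-Hek293 cells; calcium-sensitive dye fluorescence was recorded for 3 min following addition.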

[15] = qHTS assay to identify small molecule agonists of the estrogen receptor beta (ER-beta) signaling pathway - cell viability counter screen (AID 1259380); also: nearly all actives have a fitted effect of over 30% in size
Summary of the method: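 Viability of ER-beta-UAS-bla HEK293T cells was determined by CellTiter-Glo luminescence following 16 hr treatment with test compounds at 37C.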

[16] = biological target: Androgen receptor (Homo sapiens) (UniProt P10275); assay: qHTS assay to identify small molecule agonists of the androgen receptor (AR) signaling pathway in the presence of an antagonist (AID 1259381; calls by dose curve; also: nearly all actives have a fitted effect of over 15% in size; also: potency is read from the fitted curve at half-maximal effect)
Summary of the method: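 Here, 15-concentration compound series were pin-transferred onto MDA-kb2 MMTV-luciferase cells already dosed with nilutamide (3.0uM final). After 16hr at 37C, ONE-Glo was added and luminescence read 30min later at room temperature.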

[17] = biological target: Estrogen receptor beta (Homo sapiens) (UniProt Q92731); assay: qHTS assay to identify small molecule agonists of the estrogen receptor beta (ER-beta) signaling pathway (AID 1259377; active = well fitted activation curve with a large enough effect in the signal ratio in the repeat runs, not every such curve was filed as active; the % refers to the signal ratio)
Summary of the method: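 qHTS in ER-beta-UAS-bla HEK293T cells: 6 hr settling, then 16 hr compound at 37C, then LiveBLAzer substrate 2 h at RT before fluorescence reading.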

[18] = biological target: Estrogen receptor (Homo sapiens) (UniProt P03372); assay: qHTS assay to identify small molecule agonists of the estrogen receptor alpha (ER-alpha) signaling pathway in the presence of an antagonist (AID 1259383; calls by dose curve; also: top concentration of the series differs between compounds; nearly all actives have a fitted effect of over 15% in size)
Summary of the method: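 In VM7Luc4E2 cells, 4,000 per well, compounds at 15 concentrations were co-incubated 22hr at 37C with 10.0nM final ICI-182,780. Luminescence from the stably transfected 4×ERE-luciferase reporter was recorded 30min after ONE-Glo addition.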

[19] = biological target: Estrogen receptor beta (Homo sapiens) (UniProt Q92731); assay: qHTS assay to identify small molecule antagonists of the estrogen receptor beta (ER-beta) signaling pathway (AID 1259378; active = well fitted inhibition curve with a large enough effect in the signal ratio in the repeat runs, not every such curve was filed as active; the % refers to the signal ratio)
Summary of the method: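 ER-beta-UAS-bla HEK293T cells in 2% charcoal-stripped FBS medium treated with compound plus 1nM final 17-beta-estradiol for 16 hr at 37C. Beta-lactamase reporter read by FRET substrate fluorescence after 2 hours at room temperature.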

Sequence of Estrogen receptor beta (Homo sapiens) (Q92731 whole entry, looked up): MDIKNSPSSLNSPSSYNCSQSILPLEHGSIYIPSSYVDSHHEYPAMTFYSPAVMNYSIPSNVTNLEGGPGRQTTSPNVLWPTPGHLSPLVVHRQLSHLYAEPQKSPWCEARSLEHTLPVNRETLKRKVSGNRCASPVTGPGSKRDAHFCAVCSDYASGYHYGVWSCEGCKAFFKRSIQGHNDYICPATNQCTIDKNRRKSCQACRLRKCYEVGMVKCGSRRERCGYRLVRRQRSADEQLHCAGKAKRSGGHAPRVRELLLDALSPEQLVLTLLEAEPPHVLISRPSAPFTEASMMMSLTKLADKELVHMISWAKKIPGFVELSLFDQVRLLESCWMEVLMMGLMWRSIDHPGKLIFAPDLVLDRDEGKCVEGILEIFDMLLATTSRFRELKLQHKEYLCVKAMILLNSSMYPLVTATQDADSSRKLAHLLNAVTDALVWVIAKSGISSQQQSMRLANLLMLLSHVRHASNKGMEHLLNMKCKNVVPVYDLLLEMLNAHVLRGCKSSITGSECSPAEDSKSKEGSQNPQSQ
Sequence of Thyrotropin-releasing hormone receptor (Homo sapiens) (P34981 whole entry, looked up): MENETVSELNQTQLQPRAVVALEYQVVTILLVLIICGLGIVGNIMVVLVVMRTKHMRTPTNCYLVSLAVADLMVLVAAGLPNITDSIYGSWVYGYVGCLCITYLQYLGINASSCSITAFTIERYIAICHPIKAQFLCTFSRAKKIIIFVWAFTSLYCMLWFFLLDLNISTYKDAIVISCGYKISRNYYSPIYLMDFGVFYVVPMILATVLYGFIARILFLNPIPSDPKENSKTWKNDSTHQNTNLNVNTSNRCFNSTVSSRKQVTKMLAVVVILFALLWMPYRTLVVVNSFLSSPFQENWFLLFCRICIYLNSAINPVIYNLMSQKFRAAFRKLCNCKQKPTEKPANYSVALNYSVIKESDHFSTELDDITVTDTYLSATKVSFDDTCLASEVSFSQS
Sequence of Androgen receptor (Homo sapiens) (P10275 whole entry, looked up): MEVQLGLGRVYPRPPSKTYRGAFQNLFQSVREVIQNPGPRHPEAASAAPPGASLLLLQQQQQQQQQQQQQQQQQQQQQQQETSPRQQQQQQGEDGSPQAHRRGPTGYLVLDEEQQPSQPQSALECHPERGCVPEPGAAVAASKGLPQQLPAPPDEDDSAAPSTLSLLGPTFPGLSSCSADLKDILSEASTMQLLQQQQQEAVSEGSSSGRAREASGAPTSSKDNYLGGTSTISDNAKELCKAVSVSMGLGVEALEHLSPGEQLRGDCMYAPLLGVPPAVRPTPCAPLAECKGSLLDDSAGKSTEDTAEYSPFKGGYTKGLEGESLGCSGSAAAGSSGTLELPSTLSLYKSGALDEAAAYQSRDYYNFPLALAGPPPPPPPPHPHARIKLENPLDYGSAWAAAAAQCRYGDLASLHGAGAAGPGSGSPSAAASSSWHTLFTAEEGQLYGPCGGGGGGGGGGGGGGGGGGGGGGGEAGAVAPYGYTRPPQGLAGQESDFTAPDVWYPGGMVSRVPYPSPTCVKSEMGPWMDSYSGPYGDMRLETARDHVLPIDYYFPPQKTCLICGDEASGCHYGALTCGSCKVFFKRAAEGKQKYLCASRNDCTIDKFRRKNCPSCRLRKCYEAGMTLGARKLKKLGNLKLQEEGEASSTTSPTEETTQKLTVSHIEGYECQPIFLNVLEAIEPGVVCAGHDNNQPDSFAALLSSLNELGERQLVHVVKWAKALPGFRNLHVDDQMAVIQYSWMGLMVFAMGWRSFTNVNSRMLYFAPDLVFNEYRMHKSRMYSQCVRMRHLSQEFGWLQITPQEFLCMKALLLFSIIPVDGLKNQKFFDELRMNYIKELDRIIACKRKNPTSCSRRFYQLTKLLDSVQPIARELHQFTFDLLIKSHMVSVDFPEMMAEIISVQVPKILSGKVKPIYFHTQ
Sequence of Estrogen receptor (Homo sapiens) (P03372 whole entry, looked up): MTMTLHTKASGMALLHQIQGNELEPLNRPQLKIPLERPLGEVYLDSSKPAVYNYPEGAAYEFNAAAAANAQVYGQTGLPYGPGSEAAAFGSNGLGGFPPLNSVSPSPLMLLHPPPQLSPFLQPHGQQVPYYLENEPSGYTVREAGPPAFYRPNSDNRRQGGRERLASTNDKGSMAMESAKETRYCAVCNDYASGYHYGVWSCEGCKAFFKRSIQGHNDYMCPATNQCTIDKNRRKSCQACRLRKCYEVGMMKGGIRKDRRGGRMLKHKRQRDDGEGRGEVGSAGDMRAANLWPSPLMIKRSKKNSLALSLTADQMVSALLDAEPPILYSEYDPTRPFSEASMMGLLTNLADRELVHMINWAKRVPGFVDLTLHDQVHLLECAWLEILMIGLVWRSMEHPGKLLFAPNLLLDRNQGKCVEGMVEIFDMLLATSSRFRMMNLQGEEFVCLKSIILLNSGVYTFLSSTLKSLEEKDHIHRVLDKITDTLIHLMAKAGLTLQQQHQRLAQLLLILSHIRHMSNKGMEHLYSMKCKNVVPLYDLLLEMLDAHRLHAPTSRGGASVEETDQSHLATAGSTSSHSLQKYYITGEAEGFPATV
Sequence of Progesterone receptor (Homo sapiens) (P06401 whole entry, looked up): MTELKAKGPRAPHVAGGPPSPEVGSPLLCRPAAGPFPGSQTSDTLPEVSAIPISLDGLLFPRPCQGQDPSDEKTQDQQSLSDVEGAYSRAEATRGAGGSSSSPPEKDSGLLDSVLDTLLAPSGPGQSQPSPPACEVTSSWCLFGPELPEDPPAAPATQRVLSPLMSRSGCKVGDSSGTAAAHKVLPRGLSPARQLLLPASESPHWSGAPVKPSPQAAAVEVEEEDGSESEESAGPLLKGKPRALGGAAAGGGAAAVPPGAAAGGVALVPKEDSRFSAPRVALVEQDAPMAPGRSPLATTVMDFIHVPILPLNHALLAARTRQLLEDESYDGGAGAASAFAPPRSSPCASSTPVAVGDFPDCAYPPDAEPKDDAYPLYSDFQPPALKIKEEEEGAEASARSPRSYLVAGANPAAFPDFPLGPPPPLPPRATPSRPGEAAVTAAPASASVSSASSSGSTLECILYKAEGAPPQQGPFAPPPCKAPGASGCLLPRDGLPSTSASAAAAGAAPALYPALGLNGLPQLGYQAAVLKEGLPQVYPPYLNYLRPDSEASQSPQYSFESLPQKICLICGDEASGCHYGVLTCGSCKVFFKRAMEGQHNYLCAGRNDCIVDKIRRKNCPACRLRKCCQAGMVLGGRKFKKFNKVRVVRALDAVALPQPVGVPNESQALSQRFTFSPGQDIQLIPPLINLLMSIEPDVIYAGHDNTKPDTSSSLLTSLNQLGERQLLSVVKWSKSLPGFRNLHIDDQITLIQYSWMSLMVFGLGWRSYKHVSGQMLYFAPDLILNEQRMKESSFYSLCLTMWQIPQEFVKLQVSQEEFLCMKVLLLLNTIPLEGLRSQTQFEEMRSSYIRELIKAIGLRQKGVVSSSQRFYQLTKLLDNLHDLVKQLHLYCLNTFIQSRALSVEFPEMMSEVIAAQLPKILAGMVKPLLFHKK
Sequence of Thyrotropin receptor (Homo sapiens) (P16473 whole entry, looked up): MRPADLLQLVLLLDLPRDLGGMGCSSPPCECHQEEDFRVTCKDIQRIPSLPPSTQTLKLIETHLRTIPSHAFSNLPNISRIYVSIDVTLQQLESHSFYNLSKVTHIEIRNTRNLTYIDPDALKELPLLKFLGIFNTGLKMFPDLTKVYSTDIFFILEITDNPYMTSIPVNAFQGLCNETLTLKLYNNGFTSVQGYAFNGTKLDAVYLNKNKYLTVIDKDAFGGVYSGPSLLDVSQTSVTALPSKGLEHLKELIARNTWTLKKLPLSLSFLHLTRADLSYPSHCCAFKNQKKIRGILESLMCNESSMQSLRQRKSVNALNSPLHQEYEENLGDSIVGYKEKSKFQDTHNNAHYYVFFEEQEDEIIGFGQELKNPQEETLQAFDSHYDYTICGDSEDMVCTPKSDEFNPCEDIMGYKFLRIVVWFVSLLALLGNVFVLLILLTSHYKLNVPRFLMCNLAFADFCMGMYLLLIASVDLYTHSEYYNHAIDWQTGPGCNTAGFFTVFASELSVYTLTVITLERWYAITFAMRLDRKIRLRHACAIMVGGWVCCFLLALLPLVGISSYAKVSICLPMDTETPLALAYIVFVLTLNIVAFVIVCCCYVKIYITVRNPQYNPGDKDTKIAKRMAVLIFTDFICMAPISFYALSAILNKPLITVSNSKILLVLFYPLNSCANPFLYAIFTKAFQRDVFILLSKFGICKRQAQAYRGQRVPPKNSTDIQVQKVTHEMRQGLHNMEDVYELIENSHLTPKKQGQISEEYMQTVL

Row | Structure (SMILES) | Potency [1] | Potency [2] | outcome [3] | Potency [4] | Potency [5] | Potency [6] | Potency [7] | Potency [8] | Potency [9] | Potency [10] | outcome [11] | outcome [12] | outcome [13] | outcome [14] | Potency [15] | Potency [16] | outcome [17] | Potency [18] | outcome [19]
1 | CC(=O)N(CC(O)CO)c1c(I)c(C(=O)NCCO)c(I)c(C(=O)NCC(O)CO)c1I (centres undefined) | inactive | inactive | inactive | inactive | inactive | inactive | inactive | inactive | inactive | inactive | inactive | inactive | inactive | inactive |  |  |  |  | 
2 | CN(C(=O)c1c(O)c2ccccc2n(C)c1=O)c1ccccc1 | inactive | inactive |  |  | inactive | inactive | inactive | inactive |  | inactive | inactive | inactive |  |  | inactive |  |  |  | 
3 | COc1ccc2c(c1)c(CC(=O)OCC(=O)O)c(C)n2C(=O)c1ccc(Cl)cc1 | inactive | inactive | inactive | inactive | inactive | inactive | inactive |  |  | inactive |  |  | inactive | inactive | inactive | inactive |  |  | 
4 | Cc1[nH]c(=O)c(C#N)cc1-c1ccc2nccn2c1 | inactive | inactive | inactive | inactive | inactive | inactive | inactive |  | inactive | inactive | inactive | inactive | inactive | inactive | inactive |  |  |  | 
5 | CN1CCN(c2cc3c(cc2F)c(=O)c(C(=O)O)cn3-c2ccc(F)cc2)CC1 | inactive | inactive |  |  | inactive | 29.8 µM (active) |  | inactive | inactive | inactive | inactive |  | inactive | inactive | inactive | 26.6 µM (active) | inactive |  | 
6 | CCCCC/C=C\CCC=O | inactive | inactive | inactive | inactive | inactive | inactive | inactive | inactive |  | inactive | inactive | inactive | inactive | inactive | inactive |  |  | inactive | 
7 | O=C(c1ccccc1)C1CCCCC1 | inactive | inactive | inactive | inactive | inactive | inactive | inactive | inactive | inactive | inactive |  | inactive | inactive | inactive | inactive | inactive |  | inactive | 
8 | CCn1ccnc1CC1COc2ccccc2O1 (centres undefined) | inactive | inactive | inactive | inactive | inactive | inactive | inactive |  | inactive | inactive | inactive | inactive | inactive | inactive | inactive | inactive |  | inactive | 
9 | NS(=O)(=O)c1cc(C(=O)O)cc(N2CCCC2)c1Oc1ccccc1 | inactive | inactive | inactive | inactive | inactive | inactive | inactive |  |  | inactive | inactive | inactive | inactive | inactive | inactive |  |  | inactive | 
10 | CCO[Si](CCC1CCC2OC2C1)(OCC)OCC (centres undefined) | inactive | inactive | inactive | inactive | inactive | inactive | inactive |  | inactive | inactive | inactive | inactive | inactive | inactive |  |  | inactive | inactive | inactive
11 | CC(C)c1cc2c(cc1S(=O)(=O)O)[C@@]1(C)CCC[C@@](C)(C(=O)O)[C@@H]1CC2 | inactive | inactive | inactive | inactive | inactive | inactive | inactive | inactive | inactive | inactive | inactive | inactive | inactive | inactive |  |  | inactive | inactive | inactive
12 | O=S(O)CO | inactive | inactive | inactive | inactive | inactive | inactive | inactive | inactive | inactive | inactive | inactive | inactive | inactive | inactive |  | inactive |  | inactive | inactive
13 | Cc1ccc(=O)n(-c2ccccc2)c1 | inactive | inactive | inactive | inactive | inactive | inactive | inactive |  | inactive | inactive | inactive | inactive | inactive | inactive |  |  | inactive | inactive | inactive
14 | O=C(O)CCCc1ccccc1 | inactive | inactive | inactive | inactive | inactive | inactive | inactive |  | inactive | inactive |  | inactive | inactive | inactive | inactive |  | inactive |  | 
15 | CC(C)(O)C#CC(C)(C)O | inactive | inactive | inactive | inactive | inactive | inactive | inactive | inactive |  | inactive | inactive | inactive | inactive | inactive | inactive |  |  | inactive | 
